Source: PubChem (National Center for Advancing Translational Sciences (NCATS))
The list is not random: actives were taken first. Their share in the collection is about 1.8%.
Mito fusion yeast – qHTS Assay for Small Molecule Inhibitors of Mitochondrial Division or Activators of Mitochondrial Fusion; S. cerevisiae fusion-defective mutant growth rescue, CellTiterGlo 48 h; Potency, µM (titrated, usually from 46.1 µM), most hits filed as activators; 320,000 compounds, 0.23% hits; AID 485298, 2010; note: nearly all actives have a fitted effect of over 45% in size
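S. cerevisiae fusion-defective temperature-sensitive mutants (e.g. fzo1-1, mgm1-5) grown 48 h at 37C in YPEG (ethanol/glycerol non-fermentable) medium with 23 nl compound per well; growth rescue read as CellTiterGlo luminescence.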
ClpP mod – qHTS Assay for Activators of ClpP. purified B. subtilis ClpP, FRET peptide cleavage, 20 min. Potency, µM (highest dose often 57.5 µM). 340,000 compounds, 1.9% hits. AID 651965, 2013; active = well fitted falling curve with a large enough effect; inconclusive = small, poorly fitted or top-dose-only effect; inactive = no such curve, though single readings can be large or run the other way; note: the source files actives as falling curves though it sought activators and does not explain the sign; nearly all actives have a fitted effect of over 65% in size
Target sequence (P80244 whole entry, looked up): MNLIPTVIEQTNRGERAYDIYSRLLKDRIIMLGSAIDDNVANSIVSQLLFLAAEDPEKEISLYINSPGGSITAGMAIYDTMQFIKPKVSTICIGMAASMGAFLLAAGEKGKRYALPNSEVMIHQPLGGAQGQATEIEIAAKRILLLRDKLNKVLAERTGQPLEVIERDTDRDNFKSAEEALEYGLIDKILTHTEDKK
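ClpP 10 microg/mL final, pH 8 Tris/KCl buffer with BSA, glycerol, Tween-20; compound pinned in; FRET-FV substrate; RT 20 min; Ex320/Em430; ΔFRET vs ADEP 5.8 microM, DMSO, no enzyme.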
TCR activator – Activators of T cell receptors: qHTS campaign; 330,000 tested, under 10 active; AID 504894, 2011; primary human leukocytes, anti-CD3, IL-2 HTRF, 48 h; Potency, µM (doses to about 9.22 µM), usual class: activators
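Primary human leukocytes incubated 48 hr with anti-CD3 beads plus compound, without co-stimulation. Secreted IL-2 measured by HTRF (europium cryptate/d2 anti-IL-2 pair, 320 nm excitation, 665 nm emission).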
A-T KAP1 phos – qHTS Assay for Identifying a Potential Treatment of Ataxia-Telangiectasia; 320,000 compounds, 0.19% hits; AID 485349, 2010; F2112 A-T fibroblasts, KAP-1 phosphorylation AlphaLISA; neocarzinostatin DNA damage 30 min before lysis; Potency, µM (titrated, usually from 57.5 µM), hits mostly activators; note: nearly all actives have a fitted effect of over 45% in size
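hTERT-immortalized A-T patient fibroblasts (F2112), 500 cells/well in OPTI-MEM, 1% FBS, got compounds for 60 min, then NCS for 30 min at 37C. Lysates were then assayed for phospho-KAP-1 by AlphaLISA (anti-pKAP1 donor, anti-KAP1 acceptor beads), 6 hr at 25C.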
Glioma ERSR ind – qHTS for Inducers of the Endoplasmic Reticulum Stress Response (ERSR) in Human Glioma: qHTS. U87-MG GRP78 promoter luciferase reporter, 16 h. Potency, µM, actives largely listed as activators. 420,000 compounds, 0.02% hits; note: series mostly up to about 76 µM; nearly all actives have a fitted effect of over 35% in size
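ERSR induction read as luciferase luminescence (Bright-Glo, 10 min at room temperature) in stably transfected human U87-MG glioma cells exposed to compounds for 16 h, using GRP78 as sensor.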
MBNL1 CUG block – qHTS Assay for Inhibitors of MBNL1-poly(CUG) RNA binding; 280,000 compounds, 0.036% hits; Potency, µM (series often up to 57.5 µM), actives largely listed as inhibitors; TR-FRET MBNL1-His/biotin-(CUG)12 binding, 665/545 ratio; AID 2675, 2010; Muscleblind-like protein 1 (Homo sapiens), Q9NR56; active = well fitted inhibition curve with a large enough effect in the signal ratio, with a control signal flat, not every such curve was filed as active; inconclusive = small, poorly fitted or top-dose-only effect, or effect the other way, or a change in a side signal; inactive = no such curve, though single readings can be large or run the other way; the % refers to the signal ratio
Target sequence (Q9NR56 whole entry, looked up): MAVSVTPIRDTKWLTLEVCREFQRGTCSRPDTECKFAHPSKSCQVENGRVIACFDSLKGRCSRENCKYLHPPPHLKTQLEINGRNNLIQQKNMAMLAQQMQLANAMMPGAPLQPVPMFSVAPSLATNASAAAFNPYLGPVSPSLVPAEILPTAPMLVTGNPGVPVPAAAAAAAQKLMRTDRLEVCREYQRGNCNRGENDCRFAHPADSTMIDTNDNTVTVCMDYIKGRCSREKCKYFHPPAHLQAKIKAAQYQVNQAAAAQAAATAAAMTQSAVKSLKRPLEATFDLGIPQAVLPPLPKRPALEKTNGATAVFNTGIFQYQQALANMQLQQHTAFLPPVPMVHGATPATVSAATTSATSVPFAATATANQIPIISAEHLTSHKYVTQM
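MBNL1-His + Biotin-(CUG)12, cpd titration 92 nM–58 uM; Tb anti-His Ab 0.055 ng/ul, SA-XL665 5 nM (final); 60 min RT; ratiometric 665/545 nm, Ex 340 nm; normalized to buffer and full-complex controls.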
Each line names hits and unclear results; the compound was inactive in the other large screens. Unless noted, calls come from the whole dose curve; as a rule, active = well fitted curve in the direction sought with a large enough effect; inconclusive = small, poorly fitted or top-dose-only effect, or another doubt; inactive = no such curve, though single readings can be large; an effect the other way counts as inactive or inconclusive.

Cc1nnc(NCc2ccco2)c2ccccc12	ClpP mod 25.1µM
N#Cc1c(NC(=O)CSc2nc(-c3ccccc3)cc(C(F)(F)F)n2)sc2c1CCC2	ClpP mod 25.1µM (no result: MBNL1 CUG block)
CN(C)S(=O)(=O)c1ccc(N2CCCC2)c(C(=O)Nc2nc3c(ccc4ccccc43)s2)c1	ClpP mod 28.2µM
CCOC(=O)C1=C(C)NC(C)=C(C(=O)OCC)C1c1cccc(C)n1	none (no result: ClpP mod)
Cc1ccc(NC(=O)c2cc3ccccc3oc2=N)cc1	A-T KAP1 phos inconclusive
COc1ccc(-c2cc(C(F)(F)F)nc(SCC(=O)Nc3sc4c(c3C#N)CCC4)n2)cc1	MBNL1 CUG block inconclusive
N=c1oc2c3c4c(cc2cc1C(=O)Nc1ccccc1)CCCN4CCC3	A-T KAP1 phos 15.8µM, MBNL1 CUG block inconclusive
Cc1cc(-c2ccnc(-n3ncc(C(=O)N(C)CC(O)c4ccccc4)c3C)n2)c(C)s1 (stereo unspecified)	none (no result: Mito fusion yeast, ClpP mod, TCR activator, A-T KAP1 phos, MBNL1 CUG block)
COc1ccc(O)c(CN2CCC3(CCC(CNC(=O)c4ccco4)O3)CC2)c1 (stereo unspecified)	none (no result: Mito fusion yeast, ClpP mod, TCR activator, A-T KAP1 phos, MBNL1 CUG block)
Cc1cccc(CNC(=O)c2c3n(c(C)cc2=O)-c2ccccc2SC(c2sccc2C)C3)n1 (stereo unspecified)	none (no result: Mito fusion yeast, ClpP mod, TCR activator, A-T KAP1 phos, MBNL1 CUG block)
CCC(=O)Nc1nnc(-c2cccs2)s1	none (no result: ClpP mod)
Cc1ccc(-n2ncc3c(SCc4cccc(C)c4)ncnc32)cc1	ClpP mod 28.2µM
Cc1nc(Nc2ccncc2)c2oc3ccccc3c2n1	ClpP mod 14.1µM (no result: A-T KAP1 phos)
C=CC[N+]1([C@H]2C[C@H]3[C@@H]4CC[C@H]5C[C@H](O)[C@@H](N6CCOCC6)C[C@]5(C)[C@H]4CC[C@]3(C)[C@H]2OC(C)=O)CCCC1	none (no result: Mito fusion yeast, ClpP mod, TCR activator, A-T KAP1 phos, MBNL1 CUG block)
O=C(/C=C/c1ccccn1)NCC1Cc2cccc(-c3ncccn3)c2O1 (stereo unspecified)	none (no result: Mito fusion yeast, ClpP mod, TCR activator, A-T KAP1 phos, MBNL1 CUG block)
C/C(CC(=O)Nc1ccc(N(C)C)cc1)=N\NC(=O)c1ccc([N+](=O)[O-])cc1Cl	ClpP mod 25.1µM, MBNL1 CUG block inconclusive
CCCC(=O)NC(=S)Nc1ccc(S(=O)(=O)Nc2ccc(OCC)cc2)cc1	Mito fusion yeast 15.8µM
CCc1ccc(OCC(=O)Nc2ccc(-c3cc4ccccc4oc3=O)c(OC)c2)cc1	Mito fusion yeast inconclusive, ClpP mod 35.5µM
O=C(c1cnn(C(=O)COc2ccc(Cl)cc2)c1)c1ccccc1O	none
CC(=O)N[C@@H](C)C(=O)NCC1Cc2cc(C)cc(-c3cnccn3)c2O1 (stereo partly specified)	none (no result: Mito fusion yeast, ClpP mod, TCR activator, A-T KAP1 phos, MBNL1 CUG block)
Cc1nc(NCc2ccco2)c2oc3ccccc3c2n1	ClpP mod 14.1µM (no result: A-T KAP1 phos)
Cn1nnc2c(NCc3ccco3)nccc21	ClpP mod 15.8µM
CCOC(=O)c1sc2nc(N3CCOCC3)c3c(c2c1N)CC(C)(C)N(C)C3	ClpP mod 7.08µM
CCOC(=O)C1=C(C)NC2=C(C(=O)CC(C)(C)C2)C1c1cccc(C)n1 (stereo unspecified)	ClpP mod 31.6µM (no result: A-T KAP1 phos)
NC(=O)c1ccc(NC(=O)COC(=O)/C=C/c2cn(-c3ccccc3)nc2-c2cccnc2)cc1	ClpP mod 28.2µM, TCR activator inconclusive (no result: MBNL1 CUG block)
COCCNC(=O)[C@@H]1CSC2c3ccccc3C(=O)N21 (stereo partly specified)	ClpP mod 31.6µM
CC[N+]1(CC(=O)c2ccc(OC)cc2)CCCCC1	none (no result: Mito fusion yeast, TCR activator, A-T KAP1 phos, MBNL1 CUG block)
COc1ccc(-c2cn3c(n2)sc2cc(C(=O)NCCC4=CCCCC4)ccc23)cc1	none (no result: Mito fusion yeast, TCR activator, A-T KAP1 phos, MBNL1 CUG block)
O=C1NC(=Nc2ccccc2)CS1	A-T KAP1 phos 11.2µM
Cc1ccnc2ccc([N+](=O)[O-])cc12	none (no result: Mito fusion yeast, TCR activator, A-T KAP1 phos, MBNL1 CUG block)
C/C(CC(=O)Nc1ccc(N(C)C)cc1)=N\NC(=O)c1ccc(Cl)cc1Cl	none (no result: TCR activator)
COc1ccc(OCC(=O)OC2CCN(C)CC2)cc1	ClpP mod 15.8µM (no result: A-T KAP1 phos)
